Only a selection was taken, and hits are over-represented in it overall.
Dicer processing – human Dicer pre-microRNA cleavage inhibition | AID 1347074 | 47,000 compounds, 6% hits | cat-ELCCA pre-miR-21 Dicer processing, chemiluminescence; stronger effect = higher value | z-score at 25 µM; in the data active means z-score above about 3, passing the limit was not always enough;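 further: plate controls were vehicle for no effect and no enzyme for full effect; higher signal means more uncleaved substrate so more Dicer inhibition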
Target sequence (Q9UPY3 whole entry, looked up): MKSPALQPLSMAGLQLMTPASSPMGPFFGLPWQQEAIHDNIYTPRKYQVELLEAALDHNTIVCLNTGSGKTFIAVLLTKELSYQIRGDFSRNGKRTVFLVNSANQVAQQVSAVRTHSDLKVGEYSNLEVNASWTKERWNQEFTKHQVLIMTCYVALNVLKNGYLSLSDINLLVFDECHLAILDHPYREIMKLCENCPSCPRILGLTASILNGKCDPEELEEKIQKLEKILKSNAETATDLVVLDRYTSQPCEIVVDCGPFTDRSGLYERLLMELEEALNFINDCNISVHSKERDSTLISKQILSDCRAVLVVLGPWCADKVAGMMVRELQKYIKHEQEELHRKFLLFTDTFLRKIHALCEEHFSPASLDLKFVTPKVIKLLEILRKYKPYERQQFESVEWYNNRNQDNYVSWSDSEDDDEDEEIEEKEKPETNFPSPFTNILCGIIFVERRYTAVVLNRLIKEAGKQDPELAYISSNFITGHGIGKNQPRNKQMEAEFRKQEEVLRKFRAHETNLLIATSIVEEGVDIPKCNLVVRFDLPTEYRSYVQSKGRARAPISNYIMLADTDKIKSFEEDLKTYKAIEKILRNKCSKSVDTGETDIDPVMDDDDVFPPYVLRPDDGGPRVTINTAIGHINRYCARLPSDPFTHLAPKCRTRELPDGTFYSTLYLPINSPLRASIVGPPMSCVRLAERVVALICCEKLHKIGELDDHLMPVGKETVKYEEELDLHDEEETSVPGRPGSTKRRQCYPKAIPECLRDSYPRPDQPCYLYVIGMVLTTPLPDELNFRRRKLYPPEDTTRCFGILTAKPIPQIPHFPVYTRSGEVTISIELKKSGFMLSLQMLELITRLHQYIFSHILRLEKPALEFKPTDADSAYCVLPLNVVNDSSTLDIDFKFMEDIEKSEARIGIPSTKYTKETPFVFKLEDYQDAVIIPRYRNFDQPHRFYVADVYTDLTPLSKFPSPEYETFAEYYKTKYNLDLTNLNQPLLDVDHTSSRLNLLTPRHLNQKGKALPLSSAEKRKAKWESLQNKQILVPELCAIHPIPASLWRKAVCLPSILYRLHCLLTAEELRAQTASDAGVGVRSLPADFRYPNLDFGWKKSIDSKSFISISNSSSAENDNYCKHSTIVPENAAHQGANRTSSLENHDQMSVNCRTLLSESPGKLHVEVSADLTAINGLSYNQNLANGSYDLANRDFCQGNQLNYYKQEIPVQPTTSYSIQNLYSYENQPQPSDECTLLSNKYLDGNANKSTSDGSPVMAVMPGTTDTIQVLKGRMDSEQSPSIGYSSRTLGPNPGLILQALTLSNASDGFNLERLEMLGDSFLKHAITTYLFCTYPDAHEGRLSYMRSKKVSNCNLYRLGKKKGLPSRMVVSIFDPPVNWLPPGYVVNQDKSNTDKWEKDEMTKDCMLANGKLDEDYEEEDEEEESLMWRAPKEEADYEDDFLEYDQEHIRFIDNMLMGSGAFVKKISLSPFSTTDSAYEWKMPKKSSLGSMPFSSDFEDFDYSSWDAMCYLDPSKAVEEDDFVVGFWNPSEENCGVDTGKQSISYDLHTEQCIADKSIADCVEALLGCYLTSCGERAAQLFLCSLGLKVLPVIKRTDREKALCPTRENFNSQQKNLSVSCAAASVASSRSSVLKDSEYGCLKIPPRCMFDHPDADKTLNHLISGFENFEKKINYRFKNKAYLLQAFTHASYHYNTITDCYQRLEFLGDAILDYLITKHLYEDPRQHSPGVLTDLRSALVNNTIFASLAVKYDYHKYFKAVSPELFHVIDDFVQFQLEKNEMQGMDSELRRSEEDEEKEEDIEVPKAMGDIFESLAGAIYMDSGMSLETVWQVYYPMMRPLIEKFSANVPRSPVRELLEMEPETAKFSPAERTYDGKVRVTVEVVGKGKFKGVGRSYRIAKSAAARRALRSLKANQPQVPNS
Active calls of the source: *.

SMILES	Dicer processing
C=CCNc1nc(-c2ccc(O)c(OC)c2)cs1	-0.25
O=S1(=O)CC(N2CCCC2)c2ccccc21 (centres undefined)	0.74
CC(C)Cc1ccc(C(C)/C(N)=N/O)cc1 (centres undefined)	-0.66
COC(=O)c1cnc(Sc2c(Cl)cccc2Cl)c([N+](=O)[O-])c1	-0.54
COc1cc(/C=C/c2nc(-c3ccccc3O)n(-c3ccccc3)n2)ccc1O	6.04*
Cc1cc2c(cc1C)CSC(C)(C)SC2	0.22
Cc1ccc(S(=O)(=O)Nc2nc3n(n2)C(c2ccccc2)C=C(c2ccccc2)N3)cc1 (centres undefined)	-0.53
COc1ccc(C2C3=C(CC(c4ccco4)CC3=O)Nc3nc4ccccc4n32)cc1 (centres undefined)	3.13*
O=C(CC1(O)C(=O)N(CCc2ccccc2)c2ccc(Cl)cc21)c1cccs1 (centres undefined)	4.2*
Brc1ccc(CN2CCN(Cc3c[nH]c4ccccc34)CC2)cc1	2.71
Cc1ccc(CNCc2ccncc2)s1	0.9
CC(C)(C)c1cc(C(C)(C)C)n(-c2ccc(C(=O)O)cc2)n1	-0.66
Cc1ccc(OC(C)CC(=O)O)c([N+](=O)[O-])c1 (centres undefined)	3.11*
Cc1ccc2nc(SCc3nc(-c4ccccc4C)no3)[nH]c2c1	3.02*
O=C(c1nn2c(c1Cl)NC(c1ccc(F)cc1)CC2C(F)(F)F)N1CCCCC1 (centres undefined)	8.8
O=S(=O)(Cc1ccccc1)c1ncc(CO)n1Cc1ccccc1	1.62
CC(C)(C)c1ccc(OCc2ccc(C(=O)O)o2)cc1	1.14
CCCOc1ccc(C2c3c(oc4ccccc4c3=O)C(=O)N2Cc2ccc3c(c2)OCO3)cc1 (centres undefined)	0.26
Cn1nccc1NC(=O)Nc1cc(Cl)cc(Cl)c1	-0.4
O=C1c2oc3ccccc3c(=O)c2C(c2ccc(O)cc2)N1Cc1ccccc1Cl (centres undefined)	1.01
Cc1ccc(O)c(C2=NN3C(C2)c2cc(Br)ccc2OC3c2ccncc2)c1 (centres undefined)	0.98
CCOc1ccc(C(Nc2cc(C)ccn2)c2ccc3cccnc3c2O)cc1OC (centres undefined)	5.23*
Clc1ccc(-c2nnc3ccc4ccccc4n23)cc1	-2.78
CCOCCOC(=O)C1=C(C)NC2=C(C(=O)CCC2)C1c1ccc(C(=O)OC)cc1 (centres undefined)	4.84*
C=CCOc1ccc(C2c3c(oc4ccccc4c3=O)C(=O)N2c2ccc(C)cn2)cc1OCC (centres undefined)	2.29
SMILES	Dicer processing
CC1CC(=O)Nc2ccccc2N1C(=O)c1ccco1 (centres undefined)	-1.7
Cc1cc(C)cc(NS(=O)(=O)c2ccc3[nH]c(=O)[nH]c3c2)c1	-0.23
Cc1onc(-c2c(Cl)cccc2Cl)c1C(=O)Nc1ccc2[nH]cc(C#N)c2c1	0.29
Fc1ccc2[nH]c(CN3CCN(c4ccccn4)CC3)cc2c1	0.68
Cn1c(=O)c2c(O)c(C=NCc3cccnc3)c(=O)n(C)c2n(C)c1=O	0.3
CC(C)(C)OC(=O)C1C(=O)CC(C)(O)C(C(=O)OC(C)(C)C)C1c1ccc(Cl)cc1 (centres undefined)	-1.32
COc1ccc(C2C=C(c3ccc(Cl)cc3)NC(=O)C2C#N)cc1 (centres undefined)	4.38*
CC(C)(C)c1cc(NC(=O)Nc2ccc(Cl)cc2Cl)no1	-1.16
O=C1C2C(c3ccccc3)OC3(C(=O)c4ccccc4C3=O)C2C(=O)N1c1cccc(F)c1 (centres undefined)	1.08
COc1cc(CO)c(C2(C(=O)O)CCCC2)cc1OC	-1.68
Fc1c(F)c(Oc2ccccc2)c(F)c(F)c1Oc1ccccc1	0.05
COc1c(Cl)cc(Cl)cc1-c1csc(NC(=O)C(Cl)(Cl)Cl)n1	0.67
Cc1oc(-c2ccc(Cl)cc2)cc1C(=O)/C(C#N)=C/Nc1ccc(Cl)cc1	-0.87
Cc1sc(NCc2ccccc2O)nc1-c1ccccc1	-0.14
CC1(C)CC(=O)C2=C(C1)NC1=C(C(=O)CC(C)(C)C1)C2c1ccccc1	-0.35
COc1ccc(-c2noc(-c3ccc(OC)cc3)n2)cc1	1.29
O=C1C=C(NCc2ccncc2)CC(c2ccccc2)C1 (centres undefined)	1.75
Brc1ccc2c(c1)C1CC(c3ccccc3)=NN1C(c1cccnc1)O2 (centres undefined)	1.04
O=C(NNc1ccc(C(F)(F)F)cn1)c1ccc(Cl)c(Cl)c1	1.12
CC(C)C(=O)Nc1c(C(=O)c2ccccc2)oc2ccccc12	-0.29
Cc1ccc(/C(O)=C2\C(=O)C(=O)N(CCCN3CCOCC3)C2c2ccc(F)cc2)cc1 (centres undefined)	-0.14
C=CCn1cnnc1C(CCC(C)C)CC(C)(C)O (centres undefined)	3.81*
Cc1cc(NS(=O)(=O)c2ccc(NS(=O)(=O)c3cc(C)c(Cl)cc3Cl)cc2)no1	-0.3
CCn1cc(CN(C)C(=O)c2cnn3c(C(F)F)cc(-c4ccccc4)nc23)c(C)n1	0.98
Cc1ccc2c(c1)C1C=CCC1C(c1ccccc1Cl)N2 (centres undefined)	4.09*
SMILES	Dicer processing
O=C(Nc1cccnc1)c1cc2n(n1)C(C(F)(F)F)CC(c1ccco1)N2 (centres undefined)	0
Cc1cccc(-n2ncc3ccccc3c2=O)c1	4.25*
CSc1ssc(=Nc2ccc(F)c(F)c2)c1-c1ccccc1	3.62*
Nc1ccc(-c2nc3c(Cl)cccc3[nH]2)cc1	1.69
COc1cccc(C2c3c(oc4ccccc4c3=O)C(=O)N2c2nc(C)c(C)s2)c1 (centres undefined)	-0.12
CCCCNC(=O)C(=O)NCC1CCCO1 (centres undefined)	0.04
Nc1ccc(-c2nc3c(ccc4ccccc43)[nH]2)cc1	23*
O=c1c(Cc2ccc(Cl)cc2Cl)c(-c2ccccc2)sc2ccccc12	-2.34
Clc1ccc(-c2cc(-c3csc(Nc4ccccc4Cl)n3)on2)c(Cl)c1	0.9
CC(C)(C)NCC(O)Cn1c2ccccc2c2ccccc21 (centres undefined)	0.67
O=C(NCc1ccc(S(=O)(=O)Nc2ccc(I)cc2F)s1)c1ccccc1	1.53
Cc1oc2ccc(NS(=O)(=O)c3ccc(F)cc3)cc2c1C(=O)O	-1.57
COC(=O)c1cc(OC)c(OC)cc1NC(=O)CCC(=O)O	-0.09
Cn1c(=O)n(CC(=O)O)c(=O)c2c1nc1n2CCN1c1ccc(Cl)cc1	3.35*
CCOC(=O)c1cc(CC)sc1NC(=S)Nc1cccc(Cl)c1	7.09*
COc1ccccc1C1C(C(=O)OCC2CCCO2)=C(C)NC2=C1C(=O)CCC2 (centres undefined)	-0.11
Cc1nc2ccccc2c(C(=O)O)c1N	-2.82
CCCc1c(C)nc(SCc2ccc(Cl)cc2)[nH]c1=O	2.5
O=[N+]([O-])c1ccc(Cn2ccnc2-c2ccc(C(F)(F)F)cc2)cc1	0.78
CCN1C(=O)C2(/C(=C(/O)c3ccc(C)cc3)C(=O)C(=O)N2CCCOC)c2ccccc21 (centres undefined)	3.27*
O=C(CSc1nc2ccccc2nc1N1CCCC1)NCC1CCCO1 (centres undefined)	1.65
COc1ccc(C2Oc3c(OC)cccc3C3CC(c4ccccc4O)=NN32)cc1OC (centres undefined)	-0.41
O=C1/C(=C\c2cc(-c3ccccc3)c(C(F)(F)F)s2)CSc2ccc(Cl)cc21	0.83
CCCCN1C(=O)C(O)(CC(=O)c2c(C)n[nH]c2C)c2cc(Br)ccc21 (centres undefined)	2.07
O=C(CN1C(=O)c2ccccc2S1(=O)=O)NCCSc1ccc(Cl)cc1	1.12
CN(C)C(=O)C12CCC(C)(C(=O)C1)C2(C)C (centres undefined)	3.14*
CC1(C)Cc2ccccc2C2=C(C(=O)N3CCCC3)C(=O)C(=O)N21	-1.27
CCOC(=O)C(NC(=O)CC)(Nc1cccc(C)c1)C(F)(F)F (centres undefined)	-0.52
N#CC(C(=O)c1cccs1)=C1SCCS1	3.79*

Assay outcomes as filed in PubChem.
